# The campaign covered roughly 310,000 compounds. About 14,000 (4.5%) showed an effect of 50% or more. The effect is printed as a negative number. For the sample, strong results were picked, then their nearest neighbours and some compounds at random.
# Target: human ether-à-go-go-related gene (hERG) potassium channel (human, UniProt Q12809)
# Assay: primary screen, population patch clamp on CHO cells stably expressing hERG; higher = less effect of the substance
# 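Note: peak tail current of the secondary pulse compared with the same well before compound.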
# Sequence of human ether-à-go-go-related gene (hERG) potassium channel (Q12809 whole entry, looked up): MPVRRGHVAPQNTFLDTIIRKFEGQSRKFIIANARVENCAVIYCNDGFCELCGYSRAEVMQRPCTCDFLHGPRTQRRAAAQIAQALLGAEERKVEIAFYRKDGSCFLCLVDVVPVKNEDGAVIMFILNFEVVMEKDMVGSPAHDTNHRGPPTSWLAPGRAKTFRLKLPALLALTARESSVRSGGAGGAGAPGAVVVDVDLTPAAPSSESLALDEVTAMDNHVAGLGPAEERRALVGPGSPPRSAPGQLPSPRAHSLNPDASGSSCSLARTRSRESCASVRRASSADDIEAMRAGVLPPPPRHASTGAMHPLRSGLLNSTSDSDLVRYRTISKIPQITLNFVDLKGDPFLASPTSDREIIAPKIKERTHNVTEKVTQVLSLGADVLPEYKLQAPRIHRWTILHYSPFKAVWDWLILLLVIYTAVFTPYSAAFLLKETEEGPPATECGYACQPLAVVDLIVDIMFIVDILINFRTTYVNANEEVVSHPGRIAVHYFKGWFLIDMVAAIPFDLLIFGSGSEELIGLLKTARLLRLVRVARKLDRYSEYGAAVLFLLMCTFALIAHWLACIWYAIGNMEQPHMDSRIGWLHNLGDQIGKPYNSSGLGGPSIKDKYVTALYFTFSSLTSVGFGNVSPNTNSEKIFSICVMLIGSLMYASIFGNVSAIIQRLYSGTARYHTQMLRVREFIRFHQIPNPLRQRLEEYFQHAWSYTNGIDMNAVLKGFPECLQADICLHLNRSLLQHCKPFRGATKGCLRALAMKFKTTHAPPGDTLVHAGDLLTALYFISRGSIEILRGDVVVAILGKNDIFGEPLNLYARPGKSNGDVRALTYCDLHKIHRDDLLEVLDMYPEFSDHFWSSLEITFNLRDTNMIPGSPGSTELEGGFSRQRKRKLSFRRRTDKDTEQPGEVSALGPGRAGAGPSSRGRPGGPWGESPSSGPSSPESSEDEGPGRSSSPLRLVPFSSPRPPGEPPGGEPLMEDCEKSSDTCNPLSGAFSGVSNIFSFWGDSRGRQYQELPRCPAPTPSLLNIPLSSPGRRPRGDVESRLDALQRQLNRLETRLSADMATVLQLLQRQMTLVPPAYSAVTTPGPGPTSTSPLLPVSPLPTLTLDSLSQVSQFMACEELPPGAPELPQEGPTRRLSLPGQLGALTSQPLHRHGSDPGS
row,Structure (SMILES),"hERG current change (%, negative = inhibition) at 10uM [%]"
1,COc1ccc(C2CC(=O)C3=C(C2)Nc2ccccc2N(C(C)=O)C3c2ccco2)cc1 (centres unmarked),-35.8
2,O=C(CNC(=O)c1ccc(OC(F)F)cc1)Nc1cccc(S(=O)(=O)N2CCCC2)c1,-70.3
3,Brc1ccccc1-c1nnc(COc2ncnc3ccccc23)o1,-8.52
4,COCCNc1c2c(nc3ccccc13)CCC2.Cl,-58.5
5,O=C(O)C1CC=CCC1C(=O)Nc1ccc(Oc2ccc(Cl)cc2)cc1 (centres unmarked),7.55
6,Cc1ccccc1CCN1CCCC(CN(C)C(=O)C(=O)c2ccco2)C1 (centres unmarked),-70.1
7,O=C(CCN1CCCCO1)N1CCCC(Nc2ccc(F)cc2)C1 (centres unmarked),12.7
8,O=c1[nH]c(C2CCN(S(=O)(=O)c3ccccc3)CC2)nc2c1nnn2Cc1c(F)cccc1Cl,-2.84
9,Cc1ccc(N(CC2CO2)S(=O)(=O)c2ccccc2[N+](=O)[O-])cc1 (centres unmarked),1.23
10,O=C(NCc1ccco1)c1ccc(Cn2c(=O)c3ccccc3n(Cc3ccc(Cl)cc3)c2=O)cc1,8.16
11,O=c1c2c3c(sc2n(CCN2CCCC2)c(=O)n1Cc1ccco1)CCCCC3,-68.6
12,Cc1ccc(C2=CC(c3ccccc3)n3ncnc3N2)cc1 (centres unmarked),-15.8
13,O=C(NCC(=O)N(CCc1ccccc1)C(C(=O)NC1CCCCC1)c1ccncc1)c1ccco1 (centres unmarked),-54.6
14,NC(=O)c1ccccc1NC(=O)CN1CCCCCC1,11.1
15,O=C(NC(Cc1ccccc1)C(=O)O)/C(=C/c1cccc([N+](=O)[O-])c1)NC(=O)c1ccco1 (centres unmarked),-11.4
16,CCOC(=O)c1c(NC(=O)CN2CCN(C(=O)c3ccco3)CC2)sc(C(N)=O)c1C,-20.1
17,CNCC[C@H](Oc1cccc2ccccc12)c1cccs1.Cl,-36
18,Cc1nc(NCc2cccnc2)c2c3c(sc2n1)CCCC3,-70.2
19,COc1ccccc1C(=O)Nc1c(C(=O)N2CCN(C)CC2)oc2ccccc12,-45.2
20,C/C(=N\OCc1ccc(C#N)cc1)c1ccc(S(=O)(=O)N(C)C)cc1,-52.7
21,O=[N+]([O-])c1ccccc1CN1CC=C(c2ccc(F)cc2)CC1,-12.8
22,O=C(CSc1nnnn1-c1cccc(F)c1)Nc1nc2ccccc2s1,8.36

row,Structure (SMILES),"hERG current change (%, negative = inhibition) at 10uM [%]"
1,Cc1cc(C)cc(NC(=O)CSc2nnc(-c3ccccc3)n2N)c1,6.38
2,CC(C)(C)c1ccc(Cn2c(=N)n(CC(O)c3ccco3)c3ccccc32)cc1.Cl (centres unmarked),-71.9
3,Cc1ccc(-c2noc(C3CCCN(C(=O)c4ccccc4Br)C3)n2)o1 (centres unmarked),-42.6
4,CCN(CCCNC(=O)Cn1ncc2c([nH]c3ccc(C)cc32)c1=O)c1ccccc1,19
5,O=C(c1ccc(S(=O)(=O)Nc2ccccc2F)cc1)N1CCCCCC1,2.93
6,COC(=O)/C=C1\SC(=Nc2ccccc2)NC1=O,9.64
7,CN(C)CCCN=Cc1c(O)n(CCc2ccc(F)cc2)c(=O)[nH]c1=O,15.2
8,O=C(/C=C/c1ccc(S(=O)(=O)N2CCOCC2)cc1)N1CCN(c2ccc(F)cc2)CC1,-25.6
9,COc1cc(NC(=O)CN2CCN(S(=O)(=O)/C=C/c3ccccc3)CC2)cc(OC)c1OC,-14.8
10,O=C(Nc1cccc2c1CCCC2)c1ccc(Cl)c([N+](=O)[O-])c1,5.81
11,COCCNc1oc(-c2ccco2)nc1S(=O)(=O)c1ccccc1,2.69
12,Cn1c(=O)c2cc(S(=O)(=O)NCCC(=O)NCCC3=CCCCC3)ccc2n(C)c1=O,-15.8
13,Cc1c(C(=O)N2CCCCC2)c(S(=O)(=O)N2CCC(C)CC2)c(C)n1C,3.48
14,O=C(CSc1nnc(-c2ccco2)n1-c1ccccc1)NCc1ccc2c(c1)OCO2,-73.4
15,COc1ccc(C(=O)N2CCN(c3ccc(C)cc3)CC2)cc1OC,-21.8
16,O=C(C1=C[C@@H](c2ccc(Br)cc2)C[C@@H](OCCCCO)O1)N1CCN(Cc2ccccc2)CC1,-91.7
17,CC1CCN(C(=O)c2[nH]cnc2C(=O)NC2CCN(C(=O)OC(C)(C)C)CC2)CC1,9.62
18,CC(=O)Nc1ccc(-c2sc(Nc3ccccc3)n[n+]2C)cc1.[Cl-],27.5
19,Cc1ccc(C(=O)N/C(=C\c2cn(C)c3ccccc23)C(=O)NCCCN2CCOCC2)cc1,0.137
20,C=CCOC(=O)c1ccc(-n2cncn2)nc1,-4.47
21,Cc1ccc(NC(=O)COC(=O)CCC(=O)c2ccc(Cl)cc2)cc1S(=O)(=O)N(C)C,-1.5
22,O=C(NNS(=O)(=O)c1ccc(C(F)(F)F)cc1)c1cnn(-c2ccccc2)c1C(F)(F)F,11.5

row,Structure (SMILES),"hERG current change (%, negative = inhibition) at 10uM [%]"
1,O=[N+]([O-])c1ccc(N2CCCC2)c2ncccc12,8.6
2,Cc1cccc(-n2c(C)cc(/C=N/n3cnnc3)c2C)c1,-0.869
3,CCc1ccc(C(=O)N2CCC(c3nc4ccccc4s3)CC2)cc1,-71.9
4,Cc1ccc(/C=C(\NC(=O)c2ccccc2)C(=O)NC2CCN(Cc3ccccc3)CC2)o1,-55.5
5,COc1ccc(CCC(=O)NNC(=O)c2ccc(F)cc2)cc1,6.02
6,O=C(Nc1ccccc1C(=O)N1CCCC1)c1ccc(Cl)cc1Cl,14
7,Cc1c(CN(C)C(=O)c2nn(C)cc2[N+](=O)[O-])cnn1C,8.63
8,CC(=O)N1CCc2cc(Br)cc(S(=O)(=O)N3CCN(c4ccccn4)CC3)c21,10.7
9,COCCn1c(=N)c(S(=O)(=O)c2ccc(F)cc2)cc2c(=O)n3cccc(C)c3nc21,-22.5
10,O=C(c1ccc2nc(-c3ccco3)c(-c3ccco3)nc2c1)N1CCN(c2ncccn2)CC1,-67.8
11,Cc1ccc([N+](=O)[O-])cc1NC(=O)c1ccc2c(c1)OCO2,11.4
12,COc1ccc(S(=O)(=O)N2CCCCC2)cc1NC(=O)CCNC(=O)c1ccccc1Cl,-11
13,CC1(C)Nc2ccccc2C(=O)N1c1ccccc1,20.5
14,COc1ccc(-c2cc3c(=O)n(CC(=O)NCCCN4CCC(N5CCCCC5)CC4)ncn3n2)cc1,21.5
15,OC(COCc1cccs1)CN1CCN(c2ccccn2)CC1 (centres unmarked),-52.5
16,O=C(CN1CCN(S(=O)(=O)c2ccccc2)CC1)Nc1ccccc1C(=O)NC1CC1,-27.1
17,CC(=O)c1ccc(-c2ccccc2OC(F)(F)F)o1,-10.7
18,CCc1ccc(C(=O)c2cncc(Br)c2)cc1,-18.3
19,CCn1nc(NS(=O)(=O)c2ccccc2)c2cc3cc(C)ccc3nc21,3.38
20,O=C(O)C1CC(=O)N(c2ccc(OCc3ccc(Br)cc3)cc2)C1 (centres unmarked),6.71
21,COc1ccc(-c2nc3cccc(C)n3c2NCc2ccco2)cc1OC,-42.2
22,Cc1cc(C(=O)N/N=C/c2ccc([N+](=O)[O-])o2)c(C)o1,-7.72

row,Structure (SMILES),"hERG current change (%, negative = inhibition) at 10uM [%]"
1,CC(=O)N1CCN(S(=O)(=O)c2cccc(C(=O)NCCc3ccc(Cl)cc3)c2)CC1,-12.1
2,CC(=O)N1CCc2cc(Br)cc(S(=O)(=O)NCCCN3CCC(C)CC3)c21,-16.8
3,CC(O)CNc1nc2ccccc2n1CC(=O)N1CCN(Cc2ccccc2)CC1 (centres unmarked),-22.6
4,O=C(CSc1nccc(=O)[nH]1)Nc1cccc(S(=O)(=O)N2CCOCC2)c1,4.22
5,O=C1/C(=C2\C(=O)N(Cc3ccc(F)cc3)c3ccccc32)SC(=S)N1CCS(=O)(=O)O,4.31
6,Cc1ccc(C#N)c(SCc2ccccc2[N+](=O)[O-])n1,2.72
7,C/C(N)=C(/C#N)C(=O)COC(=O)c1ccccc1O,-0.192
8,CCCCC1=CC2=CC(=O)C(C)(OC(=O)CC)C(=O)C2=CN1c1ccc(OC)cc1 (centres unmarked),-13
9,C=C(C)C(=O)Nc1ccc2c(c1)OCCOCCOCCO2,-26.4
10,Cl.O=C(OCC1CCCN2CCCCC12)c1ccc2c(c1)OCO2 (centres unmarked),-22.8
11,COc1ccccc1-n1cnc2cc(NCc3ccco3)ccc21,-20.7
12,COc1cc(OC)cc(C(=O)NCCNC(=O)c2ccccn2)c1,14.3
13,CC(CN1C(C)CCCC1C)OC(=O)c1cccc(F)c1.Cl (centres unmarked),-13
14,CC(OC(=O)c1cccs1)C(=O)NC1CC1 (centres unmarked),-5.98
15,Cc1nnc2ccc(N3CCN(c4ccccn4)CC3)nn12,-57
16,Cc1ccc(-c2noc(Cn3cc(S(=O)(=O)N4CCCC4)ccc3=O)n2)cc1,8.62
17,CC(=O)c1cccc(NC(=O)c2cc(C)nn2-c2ccccc2)c1,-21
18,CCC(=O)Nc1ccc(C(=O)Nc2ccc(OC)cc2[N+](=O)[O-])cc1,13.7
19,COCCNCCCCSc1ccc(Cl)cc1,-50.8
20,CCO[C@@H]1OC(C(=O)O)=C[C@H](C)[C@H]1CCCO,20.7
